{"source": "PubChem BioAssay (NCI)", "note": "“And” between values parts separate entries of the source, which are not always exact repeats. Equal entries are not always repeated. About 83,000 compounds went through this panel and 20% of them were active in at least one assay; those are over-represented in the sample as a whole.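 Negative percent growth values reflect cell death: -40 means 40% of the cells present at the start died, and -100 means all died.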 A number with no mark means an inactive call. The source made the active and inactive calls. Rule for the calls: active = growth percent below 10; inactive = the rest."}
{"tested_on": "HL-60(TB) leukemia", "assay": "NCI-60 one-dose screen, 48 h (100 = growth as untreated, 0 = no growth, -100 = all killed)", "conditions": "10 µM unless noted"}
{"smiles": "O=C(NCCc1ccc(O)c(O)c1)C12CC3CC(CC(C3)C1)C2", "growth": "57%"}
{"smiles": "O=C1COCCN1c1ccc(Nc2nc(Cl)nc(OCc3cn(Cc4ccccc4)nn3)n2)cc1", "growth": "40.3%"}
{"smiles": "COc1ccc(Cn2c(Br)c3c(c2Br)-c2nc(NC(=O)c4ccc(OC)cc4)sc2CC3)cc1", "growth": "75.9%"}
{"smiles": "O[C@H](c1cc(C(F)(F)F)nc2c(C(F)(F)F)cccc12)[C@@H]1CCCCN1", "growth": "52.8% and 50.7%"}
{"smiles": "Cc1sc2nc3[nH]/c(=C\\c4ccc(Cl)cc4)c(=O)n3c(=O)c2c1C", "growth": "92.8%"}
{"smiles": "COc1ccc(C(=O)COC(=O)[C@H](C[Se][Se]C[C@H](NC(=O)c2ccc(Br)cc2F)C(=O)OCC(=O)c2ccc(OC)cc2)NC(=O)c2ccc(Br)cc2F)cc1", "growth": "2.8% (active)"}
{"smiles": "Cc1nnc(-n2c(O)cc(=O)n(-c3ccccc3)c2=S)nc1/C=C/c1ccc(N(C)C)cc1", "growth": "7.92% (active)"}
{"smiles": "CCS(=O)(=O)CCCl", "growth": "99.8%"}
{"smiles": "Nc1cccc(-c2nc3sccn3c2-c2ccnc(NCCNS(=O)(=O)c3ccc(C(F)(F)F)cc3)n2)c1", "growth": "89.1%"}
{"smiles": "CCN(CC)CCC(CNc1ccnc2cc(Cl)ccc12)c1ccc(OC)cc1", "note": "(stereo not given)", "growth": "63.7% and 61.7%"}
{"smiles": "COc1ccc2c(=O)cc(C(Cl)(Cl)Cl)oc2c1", "growth": "-32.6% (active)"}
{"smiles": "c1ccc(NCc2ccc3c(c2)OCO3)cc1", "growth": "94.6% and 96.1%"}
{"smiles": "COc1ccc(C2=NN(C(C)=O)C(c3cc(OC)c(OC)c(OC)c3)C2)cc1", "note": "(stereo not given)", "growth": "95.2%"}
{"smiles": "C/C=C/C(=O)OCCCCCCCCCCCC", "growth": "85.2%"}
{"smiles": "O/N=C(/c1ccccc1)c1ccc2c3c(cccc13)CC2", "growth": "86.9% and 101%"}
{"smiles": "Cn1cc(-c2csc(-c3ccc(Cl)cc3)n2)c2cccnc21", "growth": "7.96% [100 µM] (active)"}
{"smiles": "CCCCn1c(=O)c(C2CNC(=O)c3ccccc3N2)cc2ccccc21", "note": "(stereo not given)", "growth": "96.7%"}
{"smiles": "O=c1[nH]c([C@@H]2CCCN2)nc2c1oc1ccc(Cl)cc12", "growth": "101%"}
{"smiles": "COCCn1cc(-c2nc(-c3cccnc3)cs2)c2cc(F)ccc21", "growth": "93.4%"}
{"smiles": "CCn1nc(-c2ccccn2)c2cccnc2c1=S", "growth": "37.4%"}
{"smiles": "Cc1cccc(Cl)c1NC(=O)c1ccc2nc(NC(=O)NCCN(C)C)sc2c1", "growth": "115%"}
{"smiles": "O=C(Cn1cc(CN2C(=O)c3ccccc3S2(=O)=O)nn1)Nc1nc2ccccc2s1", "growth": "113%"}
{"smiles": "ClC1(Cl)C2CCCCCCC21", "note": "(stereo not given)", "growth": "106%"}
{"smiles": "Cc1cc2nc3c4cc(O)ccc4n(CCN(C)C)c3nc2cc1C", "growth": "7.36% (active)"}
{"smiles": "Cc1[nH]c(C(=O)Nc2ccccc2OCc2cccc(C(=O)NCCN)c2)c(Cl)c1Cl", "growth": "45%"}
{"smiles": "COc1ccc(C(=O)Nc2ncc(Cc3cccc(Cl)c3)s2)cc1OC", "growth": "11.1%"}
{"smiles": "CCOC(=O)c1sc2ncnc(Nc3ccc(NC(=O)Nc4ccc(Cl)cc4)cc3)c2c1C", "growth": "91.4%"}
{"smiles": "COc1ccccc1C(C[N+](=O)[O-])c1c(-c2ccccc2)[nH]c2cc(C)ccc12", "note": "(stereo not given)", "growth": "58.9%"}
{"smiles": "O=C(Nc1ccc(-n2ccc3c(NC(=O)c4ccccc4)ncnc32)cc1)Nc1cccc(Cl)c1Cl", "growth": "62.9%"}
{"smiles": "COc1ccc2nc(-c3ccc(Cl)cc3)cc(-c3nnc(SCC(=O)Nc4ccc(/C(C)=N\\O)cc4)o3)c2c1", "growth": "61.9%"}
{"smiles": "O=C(/C=C/c1cccc(O)c1)c1cccc(-n2cc(-c3ccccc3)[nH]c2=O)c1", "growth": "42.1%"}
{"smiles": "COc1cc(C(=O)n2nc(-c3cc(OC)c(OC)c(OC)c3)nc2N)cc(OC)c1OC", "growth": "67.7%"}
{"smiles": "C/C(=N/NC(N)=S)c1ccc(C)cc1", "growth": "92%"}
{"smiles": "CN(O)c1nc(N(C)O)nc(N2CCOCC2)n1", "growth": "21.5%"}
{"smiles": "CCCCn1cnc2c(=O)[nH]cnc21", "growth": "108%"}
{"smiles": "Cn1ncc2c(Nc3ccc(O)cc3)nc(Cl)nc21", "growth": "95.1%"}
{"smiles": "COc1ccc(C2=C(c3cc(OC)c(OC)c(OC)c3)C(=O)CC2)cc1", "growth": "11.1%"}
{"smiles": "C/C(=C(/c1ccc(Cl)cc1)c1ccc(OCCN2CCCC2)cc1)c1ccc(Cl)cc1", "growth": "69.5%"}
{"smiles": "CS(=O)(=O)Nc1cc(-c2ccc3ncnc(Nc4ccc5c(cnn5Cc5ccccn5)c4)c3c2)cnc1Cl", "growth": "56.5%"}
{"smiles": "O=C(Cc1ccc(/C=C/C(=O)c2ncc[nH]2)cc1)Nc1ccccc1", "growth": "7.76% (active)"}
